Assay [1] can be described thus: anti-His antibody binders, primary screen, artefact control for SMM control protein annotation, biochemical, small-molecule microarray, 635 nm fluorescence (AID 1128).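 Also: score merges feature fluorescence with signal-to-noise for each printed compound spot.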 The settings on record: anti-His Alexa647 antibody binding, higher = more signal.
The subject of assay [2] is Human papillomavirus type 1a E7 protein (residues 1-88). Nature of the assay: HPV1a E7 small-molecule binders, primary screen, biochemical, small-molecule microarray, residues 1-88, 635 nm (AID 1129). The settings on record: small-molecule microarray binding, fluorescence 635 nm; higher = more signal.
Assay [3] deals with Focal adhesion kinase 1 (Homo sapiens) (UniProt Q05397). Nature of the assay: small-molecule microarray binders of FAK, primary screen, biochemical, 635/667 nm fluorescence, BSA, DTT (AID 1130).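 Also: composite of spot emission at 667 nm and signal to noise over triplicate slides.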 The settings on record: PTK2 binding, 635 nm fluorescence, higher = more signal.
Sequence of Focal adhesion kinase 1 (Homo sapiens) (Q05397 whole entry, looked up): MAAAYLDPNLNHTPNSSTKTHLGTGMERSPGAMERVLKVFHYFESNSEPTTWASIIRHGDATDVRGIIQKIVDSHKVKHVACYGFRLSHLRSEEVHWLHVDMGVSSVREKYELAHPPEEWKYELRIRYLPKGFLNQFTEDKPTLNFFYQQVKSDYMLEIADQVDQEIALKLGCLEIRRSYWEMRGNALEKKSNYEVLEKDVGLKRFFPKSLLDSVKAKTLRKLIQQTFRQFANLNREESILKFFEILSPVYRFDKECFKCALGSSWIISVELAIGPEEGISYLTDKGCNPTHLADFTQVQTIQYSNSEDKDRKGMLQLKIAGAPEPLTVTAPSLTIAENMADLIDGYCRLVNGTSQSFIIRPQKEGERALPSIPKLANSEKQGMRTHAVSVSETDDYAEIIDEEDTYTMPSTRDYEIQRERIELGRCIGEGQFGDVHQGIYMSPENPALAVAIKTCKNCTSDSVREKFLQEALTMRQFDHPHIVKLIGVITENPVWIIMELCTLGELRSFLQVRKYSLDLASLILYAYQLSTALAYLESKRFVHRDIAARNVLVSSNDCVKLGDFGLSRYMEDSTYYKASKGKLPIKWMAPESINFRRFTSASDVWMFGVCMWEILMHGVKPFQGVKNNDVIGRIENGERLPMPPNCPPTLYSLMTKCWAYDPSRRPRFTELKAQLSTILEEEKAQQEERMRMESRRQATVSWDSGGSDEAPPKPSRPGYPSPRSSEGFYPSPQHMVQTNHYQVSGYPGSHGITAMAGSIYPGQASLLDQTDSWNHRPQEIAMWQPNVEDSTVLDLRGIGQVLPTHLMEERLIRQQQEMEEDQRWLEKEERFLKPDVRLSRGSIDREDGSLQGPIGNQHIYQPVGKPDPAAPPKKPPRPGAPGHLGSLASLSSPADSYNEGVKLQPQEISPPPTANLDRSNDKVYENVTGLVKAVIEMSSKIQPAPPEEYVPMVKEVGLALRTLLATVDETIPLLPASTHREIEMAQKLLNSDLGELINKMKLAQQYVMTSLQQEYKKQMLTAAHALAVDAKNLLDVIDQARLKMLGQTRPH
Assay [4] relates to Fibrinogen (Alexa647-labelled). Briefly: fibrinogen binders on compound microarrays, profiling panel, artefact control for SMM control-protein annotation, biochemical, small-molecule microarray, 635/667 nm fluorescence (AID 1131).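 Also: z-score merges 667 nm fluorescence with per-spot signal-to-noise over triplicate slides.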 The note with it: fibrinogen-A647 binding fluorescence, higher = more signal.
Assay [5] concerns the target Follistatin (Homo sapiens) (UniProt P19883). Nature of the assay: follistatin binders on small-molecule microarrays, primary screen, biochemical, small-molecule microarray, 635/667 nm fluorescence (AID 1132). The settings on record: FST binding, 635 nm fluorescence, higher = more signal.
Assay [6] deals with Fibroblast growth factor 2 (Homo sapiens) (UniProt P09038). Nature of the assay: FGF2 binders on small-molecule microarrays, primary screen, biochemical, small-molecule microarray, 635/667 nm fluorescence (AID 1133). The note with it: small-molecule microarray binding, FGF2, fluorescence 635/667; higher = more signal.
Sequence of Fibroblast growth factor 2 (Homo sapiens) (P09038 whole entry, looked up): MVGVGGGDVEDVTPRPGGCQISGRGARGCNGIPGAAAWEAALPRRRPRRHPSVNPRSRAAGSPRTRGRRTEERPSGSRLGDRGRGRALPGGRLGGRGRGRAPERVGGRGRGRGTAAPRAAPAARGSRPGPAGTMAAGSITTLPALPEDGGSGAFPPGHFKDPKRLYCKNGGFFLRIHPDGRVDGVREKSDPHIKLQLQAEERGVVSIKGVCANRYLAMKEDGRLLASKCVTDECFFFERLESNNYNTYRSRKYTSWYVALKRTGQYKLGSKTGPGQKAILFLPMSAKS
A short description of assay [7]: mitochondrial membrane potential change in A549 cells, profiling panel, cell-based, JC-1 fluorescence, basal, 24 h, 100 nL (AID 1138).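 Also: A549 lung adenocarcinoma cells under basal conditions with no added stimulus; test concentration not given here.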 The note with it: higher = more signal.
Assay [8] deals with Lefty1. Briefly: Lefty1 binders on small-molecule microarrays, primary screen, biochemical, small-molecule microarray, 635/667 nm fluorescence (AID 1139). The settings on record: small-molecule microarray binding, fluorescence 635/667; higher = more signal.
Assay [9] deals with wheat germ agglutinin (Triticum aestivum), Alexa647-labelled. Briefly: wheat germ agglutinin binders on compound microarrays, profiling panel, artefact control for SMM control-protein annotation, biochemical, small-molecule microarray, 635/667 nm fluorescence (AID 1140).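 Also: score merges 667 nm feature emission with signal to noise over triplicate slides.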 The note with it: WGA-A647 binding, 635 nm fluorescence, higher = more signal.
Assay [10] addresses Luciferin 4-monooxygenase (Photinus pyralis) (UniProt P08659). Nature of the assay: firefly luciferase enzyme inhibitors, primary screen, biochemical, luminescence, purified enzyme, 2006 set (AID 1141).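 Also: cell-free assay with purified firefly luciferase at 100 ng per well in PBS; test concentration not given here.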 The note with it: SteadyGlo luminescence, 30 min, higher = more signal, called active from +8 up or from −8 down.
Assay [11] has as its system Wnt5a (protein binding on small-molecule microarray). Nature of the assay: Wnt5a binders on small-molecule microarray, primary screen, biophysical, 635/667 nm fluorescence (AID 1142).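 Also: fluorescence read at 667 nm with signal to noise per printed feature.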 The note with it: 635 nm fluorescence, higher = more signal.
The nature of assay [12]: cell viability in Huh7 cells, primary screen, cytotoxicity control for HCV replication inhibitor project, CellTiter-Glo luminescence, basal, 48 h (AID 1143).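 Also: Huh7 hepatoma cells carrying a hepatitis C replication reporter with no stimulus; test concentration not given here.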 The settings on record: Huh7 HCV replicon, higher = more signal, called active from +8 up or from −8 down. A general note: In ATP-based viability assays light output follows the ATP content of the culture.
Assay [13] is described as follows: P. aeruginosa biofilm formation inhibitors, primary screen, PAO1 strain, BacTiter-Glo luminescence, LB-PBS (AID 1144). The note with it: 12 h, higher = more signal.
Assay [14] is described as follows: CREB reporter modulators without forskolin, primary screen, cell-based, PC12, CRE-LacZ reporter, unstimulated (AID 1145). The note with it: no forskolin, luminescence, 4.5 h, higher = more signal, called active from +8 up or from −8 down.
A short description of assay [15]: CREB reporter modulators under forskolin, primary screen, cell-based, PC12, CRE-LacZ reporter, forskolin-stimulated (AID 1146).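 Also: PC12 cells with 6xCRE LacZ reporter stimulated by forskolin 10 µM; beta-galactosidase reporter signal reflecting CREB driven transcription.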 The note with it: luminescence, 4.5 h, higher = more signal, called active from +8 up or from −8 down.
Assay [16] concerns the target Streptavidin (Streptomyces avidinii) (UniProt P22629). Briefly: streptavidin binders on small-molecule microarray, primary screen, artefact control for SMM compound annotation, biophysical, 635/667 nm fluorescence (AID 1147).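 Also: signal reflects streptavidin binding to arrayed compounds as a control protein.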 The note with it: streptavidin binding, higher = more signal.
Assay [17] in a line: small-molecule binders of probe aInhba, primary screen, biochemical, small-molecule microarray, 635/667 nm fluorescence (AID 1148).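 Also: score merges 667nm spot fluorescence with signal-to-noise for antibody binding to printed compounds.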 The settings on record: higher = more signal.
For assay [18], the target named is Torsin-1A (Homo sapiens) (UniProt O14656). Briefly: torsin A binders from cell lysate, primary screen, small-molecule microarray, wild-type, 635/667 nm (AID 1149). The settings on record: COS7 hTOR1A-WT lysate, 635 nm fluorescence, higher = more signal.
Sequence of Torsin-1A (Homo sapiens) (O14656 whole entry, looked up): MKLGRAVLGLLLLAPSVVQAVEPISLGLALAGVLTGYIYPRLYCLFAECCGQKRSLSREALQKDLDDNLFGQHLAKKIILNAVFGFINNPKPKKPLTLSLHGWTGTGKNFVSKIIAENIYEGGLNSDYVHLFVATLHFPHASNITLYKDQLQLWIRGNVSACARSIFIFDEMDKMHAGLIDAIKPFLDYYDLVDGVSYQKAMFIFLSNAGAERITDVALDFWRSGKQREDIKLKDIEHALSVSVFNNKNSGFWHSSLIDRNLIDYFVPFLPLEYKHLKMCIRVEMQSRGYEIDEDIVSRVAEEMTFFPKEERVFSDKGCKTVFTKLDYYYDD
Assay [19] has the same target. Nature of the assay: small-molecule binders of mutant TOR1A in lysate, primary screen, cell lysate, small-molecule microarray, COS7 lysate, 635/667 nm fluorescence (AID 1150).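 Also: score pools 667 nm emission and signal to noise measuring lysate protein binding.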 The settings on record: COS7 hTOR1A mutant lysate, 635 nm fluorescence, higher = more signal.
Assay [20] deals with Sonic hedgehog protein (Shh). Nature of the assay: small-molecule binders of Shh protein, primary screen, biochemical, small-molecule microarray, 635/667 nm fluorescence (AID 1151).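 Also: Shh protein binding to compounds spotted on small-molecule microarray slides; score combines spot fluorescence intensity with signal-to-noise across triplicate slides.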 The note with it: small-molecule microarray binding, 635 nm fluorescence; higher = more signal.

Active and inactive are the calls of the source. Unless noted, no rule for the calls is given here.

Sequence of Follistatin (Homo sapiens) (P19883 whole entry, looked up): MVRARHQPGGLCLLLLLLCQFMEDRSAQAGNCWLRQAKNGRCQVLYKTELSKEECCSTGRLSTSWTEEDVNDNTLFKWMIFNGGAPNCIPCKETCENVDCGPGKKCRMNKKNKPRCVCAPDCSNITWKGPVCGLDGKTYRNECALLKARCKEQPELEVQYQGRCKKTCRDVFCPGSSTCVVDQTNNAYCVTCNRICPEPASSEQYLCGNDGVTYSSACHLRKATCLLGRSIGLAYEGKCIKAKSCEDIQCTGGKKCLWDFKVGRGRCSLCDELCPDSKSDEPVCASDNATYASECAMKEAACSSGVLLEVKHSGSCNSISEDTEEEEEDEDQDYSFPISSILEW
Sequence of Luciferin 4-monooxygenase (Photinus pyralis) (P08659 whole entry, looked up): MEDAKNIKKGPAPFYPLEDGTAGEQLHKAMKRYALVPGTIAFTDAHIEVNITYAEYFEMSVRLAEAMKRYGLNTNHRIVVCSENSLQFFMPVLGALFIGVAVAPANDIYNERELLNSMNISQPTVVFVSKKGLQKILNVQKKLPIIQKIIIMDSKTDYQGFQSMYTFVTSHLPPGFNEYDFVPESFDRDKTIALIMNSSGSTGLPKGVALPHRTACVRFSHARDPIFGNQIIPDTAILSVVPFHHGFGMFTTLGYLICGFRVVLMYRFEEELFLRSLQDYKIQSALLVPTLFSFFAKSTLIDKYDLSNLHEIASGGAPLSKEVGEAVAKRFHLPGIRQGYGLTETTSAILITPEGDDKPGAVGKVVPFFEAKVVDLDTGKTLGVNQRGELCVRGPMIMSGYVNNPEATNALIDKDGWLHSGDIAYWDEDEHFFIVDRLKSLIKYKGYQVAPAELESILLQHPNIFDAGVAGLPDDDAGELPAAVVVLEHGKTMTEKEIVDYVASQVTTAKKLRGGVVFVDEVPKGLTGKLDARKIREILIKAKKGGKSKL
Sequence of Streptavidin (Streptomyces avidinii) (P22629 whole entry, looked up): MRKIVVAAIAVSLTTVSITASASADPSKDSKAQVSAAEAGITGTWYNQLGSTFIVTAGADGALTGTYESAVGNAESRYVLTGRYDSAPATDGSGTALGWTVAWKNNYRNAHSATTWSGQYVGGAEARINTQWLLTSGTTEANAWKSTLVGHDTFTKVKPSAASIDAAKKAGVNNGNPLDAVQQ

With `COCCCNC(=O)[C@@H]1c2ccccc2C(=O)N(Cc2cc(C(F)(F)F)cc(C(F)(F)F)c2)[C@H]1c1ccc(CO)cc1`, the composite z-score was 0.358 in assay [1]; 0.6 in [2]; 0.358 in assay [3]; -0.788 in [4]; 0.144 in assay [5]; 0.188 in assay [6]. For the same molecule, the composite z-score in [8] is 0.174; in assay [9] it was -0.672; in assay [11] it was 0.128; in assay [16] it was -0.587; in assay [17] it was 0.502; in assay [18] it was 0.47. Moreover, the figures for the composite z-score in [19] and in [20] were 0.7 and 0.395, respectively. Also, the z-score in assay [7] was 0.983; in [10], 0.0036 (inactive); in assay [12] it was -0.334 (inactive); in assay [13], 0.608 (inactive); in assay [14], 0.288 (inactive); in assay [15], -0.613 (inactive).
Regarding `COc1ccccc1CN1C(=O)c2ccccc2[C@@H](C(=O)NCCCN(C)C)[C@@H]1c1ccc(CO)cc1`, the composite z-score is 0.802 in [1]; 0.232 in assay [2]; -0.492 in assay [3]; -0.741 in [4]; 0.104 in [5]; 0.303 in assay [6]. Moreover, the composite z-score was 0.409 in assay [8]; 0.131 in assay [9]; 0.0968 in [11]; -0.523 in [16]; 0.0028 in assay [17]; -0.236 in [18]. The values for the composite z-score in assay [19] and in [20] were -0.0195 and -0.0791, respectively. Further, the z-score is 2.1 in [7]; 0.731 (inactive) in [10]; -2.77 (inactive) in assay [12]; -1.58 (inactive) in assay [13]; 0.531 (inactive) in [14]; -0.744 (inactive) in assay [15].
On to `C=CCC(OC(C)=O)[C@@H]1[C@@H](N(Cc2cccc3ccccc23)C(=O)c2cccc3ccccc23)c2cc(OCCCO)ccc2N1C(=O)Cc1ccc2ccccc2c1` (stereo not given in full), for which the composite z-score was 0.866 in assay [1]; -0.0855 in assay [2]; 0.119 in assay [3]; -0.438 in [4]; 0.832 in assay [5]; 0.448 in assay [6]. The composite z-score in assay [8] is 0.093; in [9] it was 0.457; in assay [11], -0.0137; in assay [16], -0.166; in assay [17], 0.0497; in assay [18] it was -1.07. In addition, the values for the composite z-score in assay [19] and in assay [20] were -0.736 and 0.882, respectively. In addition, the z-score in assay [7] was 0.169; in assay [10] it was 1.06 (inactive); in assay [12], -1.61 (inactive); in assay [13] it was 0.576 (inactive); in [14], -0.36 (inactive); in assay [15], 0.272 (inactive).
As to `CCCCN1CC=CC23O[C@@H]4C=CCOC(=O)[C@@H]4[C@H]2C(=O)N(CCO)[C@@H]3C1=O` (stereo not given in full), the composite z-score in assay [1] was -0.211; in assay [2] it was -0.629; in assay [3], -0.681; in assay [4], -0.717; in [5], -1.06; in assay [6], -1.39. Besides, the composite z-score in assay [8] was -1.45; in [9], -1.29; in [11] it was -0.477; in assay [16], -0.94; in assay [17], 0.059; in assay [18], 0.0805. Moreover, the composite z-score was -0.243 in [19] and -0.858 in assay [20]. The z-score in [7] was 0.0309; in assay [10], 0.0308 (inactive); in assay [12] it was -0.238 (inactive); in assay [13], 1.1 (inactive); in [14] it was 0.0605 (inactive); in [15], 0.113 (inactive).
With `CO[C@H]1O[C@H](CO)[C@@H](OC(=O)Nc2ccc(C(F)(F)F)cc2)[C@H](OC(=O)Nc2ccccc2-c2ccccc2)[C@@H]1OC(=O)Nc1ccccc1-c1ccccc1`, the composite z-score stood at 2.01 in assay [1]; 1.1 in assay [2]; 0.799 in [3]; 0.911 in assay [4]; 1.3 in [5]; 0.697 in assay [6]. For the same molecule, the composite z-score was found to be 1.08 in [8]; 1.04 in assay [9]; 0.229 in [11]; 1.02 in assay [16]; 0.228 in assay [17]; 0.363 in [18]. Besides, the values for the composite z-score in assay [19] and in assay [20] were 0.979 and 1.34, respectively. Moreover, the z-score in [7] is 0.284; in assay [10], 0.798 (inactive); in [12], -4.02 (inactive); in assay [13] it was 0.821 (inactive); in [14], 0.148 (inactive); in [15], 0.892 (inactive).

The record behind these values is PubChem BioAssay.
